Where “and” joins values, the source holds several entries; their conditions need not be identical. Identical values can stand only once. Compounds without any hit were thinned out: in the full panel of roughly 79,000, 15% have a hit. Where a structure was tested more than once in an assay, its records may differ in their call. Calls of active or inactive are those of the source. Rule as the data show it: active = growth inhibition above about 70%; inactive = the rest.

Assay [1] in a line: NCI Yeast Anticancer Drug Screen. Data for the rad50 strain (AID 155).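 Also: 0% = growth of vehicle-only cultures of the same strain.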 Conditions: S. cerevisiae rad50 strain growth inhibition, stronger effect = higher value. In a few lines: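 Genetically altered yeast (DNA repair pathway); compound treatment; growth inhibition vs vehicle ctrl.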
A short description of assay [2]: NCI Yeast Anticancer Drug Screen. Data for the mec2-1 strain (AID 157). Conditions: S. cerevisiae mec2-1 strain, stronger effect = higher value. The method, boiled down:
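Vehicle-treated cultures served as reference for growth inhibition of compound-exposed mec2-1 yeast.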

The nature of assay [3]: NCI Yeast Anticancer Drug Screen. Data for the sgs1 mgt1 strain (AID 161).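 Also: 0% = growth of cultures given vehicle only.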 The conditions noted are these: S. cerevisiae sgs1 mgt1 strain, stronger effect = higher value. The method, boiled down:
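Mutant yeast exposed to compound; growth scored against vehicle-only wells.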

A short description of assay [4]: NCI Yeast Anticancer Drug Screen. Data for the cln2 rad14 strain (AID 165).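 Also: 0% = growth equal to vehicle treated cultures.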 Conditions: S. cerevisiae cln2 rad14 strain, stronger effect = higher value. In a few lines: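 Each compound was tested on cln2 rad14 yeast. Inhibition of growth was calculated against vehicle-exposed controls.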
The nature of assay [5]: NCI Yeast Anticancer Drug Screen. Data for the bub3 strain (AID 167). Conditions: S. cerevisiae bub3 mutant strain, stronger effect = higher value. In a few lines:
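Yeast carrying a defined mutation is treated with each compound, and growth is compared with that of vehicle-exposed cells to give inhibition.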

Assay [6] is described as follows: NCI Yeast Anticancer Drug Screen. Data for the mlh1 rad18 strain (AID 175). The conditions noted are these: S. cerevisiae mlh1 rad18 strain growth inhibition, stronger effect = higher value. In a few lines:
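Vehicle-treated cultures served as the reference for growth inhibition in a yeast strain carrying DNA damage repair alterations exposed to each compound.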

Setting [7] is: at 5.0 µM (retest, dose inferred, filed as 0.5).
Where [8] appears, read: at 50.0 µM (retest, dose inferred, filed as 5.0).

Consider `Cc1nc2c(Br)cc(Br)cc2c(=O)n1-c1ccccc1NC1OC(CO)C(O)C(O)C1O` (stereo unspecified), for which the growth inhibition in assay [1] (setting [7]) was 9% (inactive); in assay [1] (setting [8]), 41% (inactive); in assay [1] (at 50.0 µM) it was -11.9% (inactive) and 65.8% (inactive); in assay [2] (setting [7]), 5% (inactive); in assay [2] (setting [8]), 32% (inactive); in assay [2] (at 50.0 µM), -33.6% (inactive) and 17.9% (inactive). Besides, the growth inhibition is 7% (inactive) in assay [3] (setting [7]); 25% (inactive) in assay [3] (setting [8]); -5.65% (inactive) and 47.2% (inactive) in assay [3] (at 50.0 µM); 11% (inactive) in assay [4] (setting [7]); 75% (active) in assay [4] (setting [8]); -54.8% (inactive) and 64.5% (inactive) in assay [4] (at 50.0 µM). In addition, the growth inhibition in assay [5] (setting [7]) is 7% (inactive); in assay [5] (setting [8]), 56% (inactive); in assay [5] (at 50.0 µM), -31.3% (inactive) and 74.8% (active); in assay [6] (setting [7]), -25% (inactive); in assay [6] (setting [8]) it was 67% (inactive); in assay [6] (at 50.0 µM) it was -35.1% (inactive) and 75% (active).
For the compound `CCCCCCCCCCCCCCCCOP(=O)(O)OCC(NC(C)=O)C(=O)O` (stereo unspecified), the growth inhibition in assay [1] (setting [7]) was -2% (inactive); in assay [1] (setting [8]), 100% (active); in assay [1] (at 50.0 µM), 99.2% (active); in assay [2] (setting [7]) it was 17% (inactive); in assay [2] (setting [8]), 100% (active); in assay [2] (at 50.0 µM), 99.5% (active). Besides, the growth inhibition was 4% (inactive) in assay [3] (setting [7]); 95% (active) in assay [3] (setting [8]); 99.3% (active) in assay [3] (at 50.0 µM); 37% (inactive) in assay [4] (setting [7]); 99% (active) in assay [4] (setting [8]); 99.3% (active) in assay [4] (at 50.0 µM). Besides, the growth inhibition is 1% (inactive) in assay [5] (setting [7]); 97% (active) in assay [5] (setting [8]); 99.5% (active) in assay [5] (at 50.0 µM); -1% (inactive) in assay [6] (setting [7]); 99% (active) in assay [6] (setting [8]); 99.4% (active) in assay [6] (at 50.0 µM).
For the compound `CC(=O)Nc1ccc(S(=O)(=O)N/N=C/c2ccc(C)cc2)cc1`, the growth inhibition in assay [1] (setting [7]) was 7% (inactive); in assay [1] (setting [8]) it was 8% (inactive); in assay [1] (at 50.0 µM) it was -3.15% (inactive); in assay [2] (setting [7]), 8% (inactive); in assay [2] (setting [8]), 1% (inactive); in assay [2] (at 50.0 µM), -17.6% (inactive). The growth inhibition in assay [3] (setting [7]) was 15% (inactive); in assay [3] (setting [8]), 6% (inactive); in assay [3] (at 50.0 µM), 7.45% (inactive); in assay [4] (setting [7]) it was 8% (inactive); in assay [4] (setting [8]), 1% (inactive); in assay [4] (at 50.0 µM), 64.5% (inactive). For the same compound, the growth inhibition in assay [5] (setting [7]) is 26% (inactive); in assay [5] (setting [8]) it was -1% (inactive); in assay [5] (at 50.0 µM) it was -38.6% (inactive); in assay [6] (setting [7]), 28% (inactive); in assay [6] (setting [8]), 7% (inactive); in assay [6] (at 50.0 µM), -12.4% (inactive).
On to `O=[N+]([O-])C1=C(c2ccccc2)SC=C(c2ccccc2)S1`, for which the growth inhibition is 6% (inactive) and -1% (inactive) in assay [1] (setting [7]); 13% (inactive) and -6% (inactive) in assay [1] (setting [8]); 24% (inactive) and 71.5% (active) in assay [1] (at 50.0 µM); -6% (inactive) and 10% (inactive) in assay [2] (setting [7]); -3% (inactive) and 1% (inactive) in assay [2] (setting [8]); 13.4% (inactive) and 82.9% (active) in assay [2] (at 50.0 µM). Also, the growth inhibition in assay [3] (setting [7]) was 3% (inactive) and 22% (inactive); in assay [3] (setting [8]), -1% (inactive) and -5% (inactive); in assay [3] (at 50.0 µM), 31.6% (inactive) and 84.7% (active); in assay [4] (setting [7]), 18% (inactive) and 1% (inactive); in assay [4] (setting [8]), 64% (inactive) and -4% (inactive); in assay [4] (at 50.0 µM), 54.9% (inactive) and 89.1% (active). Besides, the growth inhibition is 48% (inactive) and 50% (inactive) in assay [5] (setting [7]); 80% (active) and 28% (inactive) in assay [5] (setting [8]); 12.4% (inactive) and 84.8% (active) in assay [5] (at 50.0 µM); -9% (inactive) and 17% (inactive) in assay [6] (setting [7]); -10% (inactive) and -3% (inactive) in assay [6] (setting [8]); 57.5% (inactive) and 85.9% (active) in assay [6] (at 50.0 µM).
As to `OC(c1ccccc1)(c1ccccc1)c1ccccc1` (tested in a mixture with another compound), the growth inhibition in assay [1] (setting [7]) is -5% (inactive); in assay [1] (setting [8]), 94% (active); in assay [1] (at 50.0 µM), 10.7% (inactive) and 96.7% (active); in assay [2] (setting [7]) it was -7% (inactive); in assay [2] (setting [8]) it was 91% (active); in assay [2] (at 50.0 µM), 2.55% (inactive) and 96.5% (active). The growth inhibition in assay [3] (setting [7]) is -3% (inactive); in assay [3] (setting [8]), 90% (active); in assay [3] (at 50.0 µM), -1.85% (inactive) and 92.7% (active); in assay [4] (setting [7]) it was -12% (inactive); in assay [4] (setting [8]) it was 94% (active); in assay [4] (at 50.0 µM) it was -4.75% (inactive) and 95.2% (active). In addition, the growth inhibition in assay [5] (setting [7]) is -7% (inactive); in assay [5] (setting [8]), 96% (active); in assay [5] (at 50.0 µM), 1.15% (inactive) and 95.4% (active); in assay [6] (setting [7]) it was -6% (inactive); in assay [6] (setting [8]) it was 93% (active); in assay [6] (at 50.0 µM) it was 9.15% (inactive) and 94% (active).
Consider `OCC1OC(Sc2ncc[nH]2)C(O)C(O)C1O` (stereo unspecified), for which the growth inhibition in assay [1] (setting [7]) is -12% (inactive); in assay [1] (setting [8]) it was 4% (inactive); in assay [1] (at 50.0 µM), 5.1% (inactive) and 4.95% (inactive); in assay [2] (setting [7]), -1% (inactive); in assay [2] (setting [8]), -10% (inactive); in assay [2] (at 50.0 µM) it was -7.25% (inactive) and -9.95% (inactive). Moreover, the growth inhibition is -30% (inactive) in assay [3] (setting [7]); -11% (inactive) in assay [3] (setting [8]); -4.55% (inactive) and -7.65% (inactive) in assay [3] (at 50.0 µM); 11% (inactive) in assay [4] (setting [7]); 3% (inactive) in assay [4] (setting [8]); 4.15% (inactive) and 44.2% (inactive) in assay [4] (at 50.0 µM). Moreover, the growth inhibition is 0% (inactive) in assay [5] (setting [7]); 0% (inactive) in assay [5] (setting [8]); -1.3% (inactive) and -3.2% (inactive) in assay [5] (at 50.0 µM); -18% (inactive) in assay [6] (setting [7]); -14% (inactive) in assay [6] (setting [8]); -17.8% (inactive) and -16.8% (inactive) in assay [6] (at 50.0 µM).
For the compound `CCN1CCC(O)(/C=C/c2ccc(C)cc2)C(C(=O)/C=C/c2ccc(C)cc2)C1` (stereo unspecified), the growth inhibition in assay [1] (setting [7]) is 20% (inactive); in assay [1] (setting [8]) it was 98% (active); in assay [1] (at 50.0 µM) it was 90.1% (active); in assay [2] (setting [7]), 15% (inactive); in assay [2] (setting [8]) it was 99% (active); in assay [2] (at 50.0 µM), 91.4% (active). Besides, the growth inhibition in assay [3] (setting [7]) is -29% (inactive); in assay [3] (setting [8]), 99% (active); in assay [3] (at 50.0 µM), 91.2% (active); in assay [4] (setting [7]) it was 9% (inactive); in assay [4] (setting [8]) it was 99% (active); in assay [4] (at 50.0 µM), 91.8% (active). The growth inhibition in assay [5] (setting [7]) is 14% (inactive); in assay [5] (setting [8]), 99% (active); in assay [5] (at 50.0 µM), 90.6% (active); in assay [6] (setting [7]), 24% (inactive); in assay [6] (setting [8]), 98% (active); in assay [6] (at 50.0 µM), 92.7% (active).

The values are drawn from PubChem BioAssay (NCI).
